Experimental data as given in article PMC4336329 (PLoS ONE, 2015).
Among all 310,000 compounds or so, about 14,000 (4.5%) showed an effect of 50% or more. Effects have a minus sign here. For the sample, strong results were picked, then their nearest neighbours and some compounds at random.
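Further: peak tail current of the secondary pulse compared with the same well before compound.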

The compounds below were run against human ether-à-go-go-related gene (hERG) potassium channel (human, UniProt Q12809) (assay: primary screen, population patch clamp on CHO cells stably expressing hERG; higher = less effect of the substance).
Sequence of human ether-à-go-go-related gene (hERG) potassium channel (Q12809 whole entry, looked up): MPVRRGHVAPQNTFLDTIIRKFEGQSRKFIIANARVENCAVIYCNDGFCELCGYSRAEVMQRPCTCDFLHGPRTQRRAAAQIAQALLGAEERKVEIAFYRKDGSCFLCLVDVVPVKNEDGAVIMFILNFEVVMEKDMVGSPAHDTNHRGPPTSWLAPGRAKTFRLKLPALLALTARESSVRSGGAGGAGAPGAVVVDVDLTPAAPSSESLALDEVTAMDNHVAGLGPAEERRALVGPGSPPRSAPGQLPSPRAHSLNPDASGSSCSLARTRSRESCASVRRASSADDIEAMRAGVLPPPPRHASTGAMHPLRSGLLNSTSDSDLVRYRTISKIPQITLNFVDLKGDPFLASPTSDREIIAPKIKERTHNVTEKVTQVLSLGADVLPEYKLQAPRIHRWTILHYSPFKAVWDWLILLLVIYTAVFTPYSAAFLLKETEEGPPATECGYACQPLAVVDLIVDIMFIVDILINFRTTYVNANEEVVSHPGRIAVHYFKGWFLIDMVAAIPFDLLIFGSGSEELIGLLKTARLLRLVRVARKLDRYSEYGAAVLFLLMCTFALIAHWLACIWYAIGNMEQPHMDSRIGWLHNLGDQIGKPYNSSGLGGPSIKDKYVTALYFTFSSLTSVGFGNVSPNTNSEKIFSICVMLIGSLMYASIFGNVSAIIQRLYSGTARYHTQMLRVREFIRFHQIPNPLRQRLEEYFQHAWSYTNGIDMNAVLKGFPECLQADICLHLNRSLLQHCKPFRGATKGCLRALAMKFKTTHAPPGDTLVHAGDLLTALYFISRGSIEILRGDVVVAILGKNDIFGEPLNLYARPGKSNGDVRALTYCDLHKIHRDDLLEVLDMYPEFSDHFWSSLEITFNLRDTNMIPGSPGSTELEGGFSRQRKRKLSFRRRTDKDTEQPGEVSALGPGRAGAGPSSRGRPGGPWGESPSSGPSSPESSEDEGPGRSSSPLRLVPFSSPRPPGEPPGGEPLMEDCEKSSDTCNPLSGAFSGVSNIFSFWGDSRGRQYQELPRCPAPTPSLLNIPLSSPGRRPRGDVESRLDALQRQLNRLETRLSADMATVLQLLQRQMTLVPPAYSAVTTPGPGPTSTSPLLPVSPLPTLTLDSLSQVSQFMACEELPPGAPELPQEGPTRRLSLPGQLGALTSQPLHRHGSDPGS
`CCOC(=O)c1c(NC(=O)C(C)N2CCN(S(=O)(=O)c3cccs3)CC2)sc2c1CCC(C)C2` (stereo not shown) was tested, and the “hERG current change (%, negative = inhibition) at 10uM” value was 6.72%.
With `CN(C(=O)CSc1nnc(-c2ccccc2)o1)c1c(N)n(Cc2ccccc2)c(=O)[nH]c1=O` the “hERG current change (%, negative = inhibition) at 10uM” value was 12%.
For `CNC(=O)c1c(NC(NC(=O)c2ccco2)C(=O)c2ccc(Cl)cc2)sc2c1CCCC2` (stereo not shown), the “hERG current change (%, negative = inhibition) at 10uM” value was -20.3%.
In the case of `CS(=O)(=O)Nc1cccc(C2=NN(C(=O)c3cccc([N+](=O)[O-])c3)C(c3cccs3)C2)c1` (stereo not shown), the “hERG current change (%, negative = inhibition) at 10uM” value is reported as -13.4%.
For `N#C/C(=N\Nc1ccccc1[N+](=O)[O-])C(=N)N1CCCCC1`, the “hERG current change (%, negative = inhibition) at 10uM” value was 33.8%.
`COc1ccc(C)cc1Nc1n[n+](-c2ccccc2)c(-c2c(OC)ccc3ccccc23)s1.[Cl-]` was tested, and the “hERG current change (%, negative = inhibition) at 10uM” value was -53.8%.
In the case of `CCOC(=O)C(C)Sc1nc2c(c(=O)[nH]c(=O)n2C)n1C/C=C(/C)Cl` (stereo not shown), the “hERG current change (%, negative = inhibition) at 10uM” value is reported as -72.8%.
With `CCOc1ccc(-c2cn[nH]c2N)cc1` the “hERG current change (%, negative = inhibition) at 10uM” value was -5.03%.
`Cc1nn(CC(=O)Nc2ccc3c(c2)nc(CN2CCCC2)n3C)c(=O)c2ccccc12` was tested, and the “hERG current change (%, negative = inhibition) at 10uM” value was -13.4%.
In the case of `Cc1ccc(C(=O)N2CCN(c3ncnc4c3cnn4-c3ccccc3)CC2)cc1`, the “hERG current change (%, negative = inhibition) at 10uM” value is reported as -0.928%.
For `Cc1csc(NC(=O)CSc2nnc(Cc3cccn3C)n2CCc2ccccc2)n1`, the “hERG current change (%, negative = inhibition) at 10uM” value was -4.35%.
In the case of `CCOCc1nc(C)c(Cl)c(NS(=O)(=O)c2ccc(N)cc2)n1`, the “hERG current change (%, negative = inhibition) at 10uM” value is reported as 13.9%.
With `CSc1sc(-c2n[nH]c(=S)n2C)c2c1C=CCC2` the “hERG current change (%, negative = inhibition) at 10uM” value was -56.8%.
For `CCCCNC(=O)[C@H](Cc1c[nH]c2ccccc12)NC(=O)c1ccccc1Cl`, the “hERG current change (%, negative = inhibition) at 10uM” value was -8.26%.
`CCOC(=O)Cn1c(=N)n(CCOc2ccc3ccccc3c2)c2ccccc21.Cl` was tested, and the “hERG current change (%, negative = inhibition) at 10uM” value was -75.3%.
For `Cc1cc(=O)n(C)c(=O)n1CCCCOc1cccc([N+](=O)[O-])c1`, the “hERG current change (%, negative = inhibition) at 10uM” value was -14.5%.
For `CCCn1cc(NC(=O)c2cc(-c3ccccc3)on2)cn1`, the “hERG current change (%, negative = inhibition) at 10uM” value was -21.5%.
`CCn1c2ccc(F)cc2c2nnc(SCCN3CCOCC3)nc21` was tested, and the “hERG current change (%, negative = inhibition) at 10uM” value was -41.2%.
`Br.N=c1n(CC(=O)c2cccs2)c2ccccc2n1Cc1ccccc1` was tested, and the “hERG current change (%, negative = inhibition) at 10uM” value was -48%.
For `CCOC(=O)c1c(NC(=O)c2cccs2)sc(CC)c1-c1cccs1`, the “hERG current change (%, negative = inhibition) at 10uM” value was -11%.
For `CCOC(=O)C(C)Sc1nc2c(c(=O)[nH]c(=O)n2C)n1Cc1ccc(Cl)cc1` (stereo not shown), the “hERG current change (%, negative = inhibition) at 10uM” value was -75%.
For `O=C1C2CCCN2C(=O)N1CCCCN1CCN(c2ccccc2)CC1` (stereo not shown), the “hERG current change (%, negative = inhibition) at 10uM” value was -21.6%.
In the case of `CCOc1cc(C=C2C(=O)NC(=O)NC2=O)ccc1OCC(=O)N1CCOCC1`, the “hERG current change (%, negative = inhibition) at 10uM” value is reported as 7.28%.
`C/C(=N\Nc1nc2ccccc2[nH]1)c1ccc(C)o1` was tested, and the “hERG current change (%, negative = inhibition) at 10uM” value was -17.7%.
In the case of `COc1ccc(NCC(=O)N/N=C/c2cc([N+](=O)[O-])ccc2N2CCCC2)cc1`, the “hERG current change (%, negative = inhibition) at 10uM” value is reported as -7.82%.
`CCC(Sc1ccc2nnc(CCNS(=O)(=O)c3ccc(OC)cc3)n2n1)C(=O)OC` (stereo not shown) was tested, and the “hERG current change (%, negative = inhibition) at 10uM” value was -10.7%.
With `CC1(C2CC2)NC(=O)N(CC(=O)Nc2ccc(Cl)c([N+](=O)[O-])c2)C1=O` (stereo not shown) the “hERG current change (%, negative = inhibition) at 10uM” value was -1.15%.
`N#Cc1ccc(Cn2ccnc2C(=O)Nc2ccccc2)cc1` was tested, and the “hERG current change (%, negative = inhibition) at 10uM” value was -87%.
`CCCCCn1ccc(=N)cc1.I` was tested, and the “hERG current change (%, negative = inhibition) at 10uM” value was 11.7%.
For `O=C(CSc1nc2c(cnn2-c2cccc(Cl)c2)c(=O)[nH]1)NCCC1=CCCCC1`, the “hERG current change (%, negative = inhibition) at 10uM” value was -16.7%.
For `S=C(c1ccc(-c2cccc(Cl)c2)o1)N1CCOCC1`, the “hERG current change (%, negative = inhibition) at 10uM” value was 2.46%.
With `CCCCCN(C(=O)CCC(=O)OCc1ccc(Cl)cc1Cl)c1c(N)n(CCCC)c(=O)[nH]c1=O` the “hERG current change (%, negative = inhibition) at 10uM” value was -50.1%.
`COc1ccc(C(=O)NC2CCCN(Cc3ccc(Cl)cc3)C2)c(OC)c1` (stereo not shown) was tested, and the “hERG current change (%, negative = inhibition) at 10uM” value was -79.5%.
With `O=C(NC1CC2CCC(C1)N2Cc1ccccc1)c1cccc(F)c1` (stereo not shown) the “hERG current change (%, negative = inhibition) at 10uM” value was -60.5%.
`CCOc1cccc(OCCCCN2CCCCC2)c1` was tested, and the “hERG current change (%, negative = inhibition) at 10uM” value was -38.1%.
With `Cc1ccc(NC2=Nc3ccccc3CC2)cc1` the “hERG current change (%, negative = inhibition) at 10uM” value was -18.2%.
In the case of `COc1ccccc1C(CCN(Cc1cccs1)C(C)=O)c1ccco1` (stereo not shown), the “hERG current change (%, negative = inhibition) at 10uM” value is reported as -2.93%.
For `Cc1cc(C(=O)Nc2ccc3[nH]ccc3c2)no1`, the “hERG current change (%, negative = inhibition) at 10uM” value was 6.46%.
In the case of `Cl.O=C(c1ccc(Cl)cc1)N1CCN(CCc2ccccn2)CC1`, the “hERG current change (%, negative = inhibition) at 10uM” value is reported as -69%.
For `O=C(c1ccc(-c2nc3ccccc3s2)o1)N1CCN(c2ccccc2O)CC1`, the “hERG current change (%, negative = inhibition) at 10uM” value was 11.6%.
`O=C(NCCNC(=O)c1ccccn1)c1ccccc1` was tested, and the “hERG current change (%, negative = inhibition) at 10uM” value was 11.7%.
With `COc1ccc(N2CCN(C(=O)c3cc(=O)c4cc(Cl)ccc4o3)CC2)cc1` the “hERG current change (%, negative = inhibition) at 10uM” value was -76.3%.
In the case of `O=C(CN(Cc1ccccc1)S(=O)(=O)c1ccc(Br)cc1)NCC1CCCO1` (stereo not shown), the “hERG current change (%, negative = inhibition) at 10uM” value is reported as -77.2%.
`COc1ccc(S(=O)(=O)NCC2CCCN(C(=O)CCSC)C2)cc1` (stereo not shown) was tested, and the “hERG current change (%, negative = inhibition) at 10uM” value was 18%.
In the case of `O=C1OC(c2ccc(Br)cc2)=N/C1=C\c1ccco1`, the “hERG current change (%, negative = inhibition) at 10uM” value is reported as 26.3%.
With `CCOc1ccc(C(=O)Nc2cc(-c3nc4ccccc4[nH]3)ccc2Cl)cc1[N+](=O)[O-]` the “hERG current change (%, negative = inhibition) at 10uM” value was -29.1%.
`CCc1ccc(Nc2n[n+](-c3ccccc3)c(-c3ccc(OC)c(Br)c3)s2)cc1.[Cl-]` was tested, and the “hERG current change (%, negative = inhibition) at 10uM” value was -44%.
In the case of `Nc1nc(NCc2ccco2)nc(N2CCN(Cc3ccccc3)CC2)c1[N+](=O)[O-]`, the “hERG current change (%, negative = inhibition) at 10uM” value is reported as -41.9%.
For `COc1ccccc1-c1cc(C(=O)N/N=C\c2cnn(C)c2C)c2ccccc2n1`, the “hERG current change (%, negative = inhibition) at 10uM” value was -3.85%.
In the case of `CCCCn1c(SCC(=O)NC2CC2)nc2ccccc2c1=O`, the “hERG current change (%, negative = inhibition) at 10uM” value is reported as -4.62%.
In the case of `COc1ccccc1CN1CCN(C(=O)c2cccc3ccccc23)CC1`, the “hERG current change (%, negative = inhibition) at 10uM” value is reported as 3.48%.
For `COc1ccc(CN2CCNCC2)cc1.Cl`, the “hERG current change (%, negative = inhibition) at 10uM” value was 21.6%.
In the case of `CC(=O)c1cccc(CN2CCN(Cc3ccccc3)C(CCO)C2)c1` (stereo not shown), the “hERG current change (%, negative = inhibition) at 10uM” value is reported as -1.84%.
`COc1ccc(NC(=O)CSCC(=O)N(C)CC(=O)Nc2c(C)cccc2C)cc1` was tested, and the “hERG current change (%, negative = inhibition) at 10uM” value was -0.574%.
`CC(C)[C@H](NC(=O)[C@@H]1Cc2ccccc2CN1)C(=O)Nc1ccc2c(c1)OCCO2` was tested, and the “hERG current change (%, negative = inhibition) at 10uM” value was -30.2%.
In the case of `CCOC(=O)C1CCN(Cc2cccc(Oc3ccc(Cl)cc3)c2)CC1`, the “hERG current change (%, negative = inhibition) at 10uM” value is reported as 3.3%.
In the case of `O=C(c1ccc(N2CCCC2)c([N+](=O)[O-])c1)N1CCN(S(=O)(=O)c2ccc(Cl)cc2)CC1`, the “hERG current change (%, negative = inhibition) at 10uM” value is reported as -36.2%.
In the case of `Nc1c(C(=O)NCC2CCCO2)c2nc3ccccc3nc2n1Cc1ccco1` (stereo not shown), the “hERG current change (%, negative = inhibition) at 10uM” value is reported as 10.5%.
With `COc1cc2ncnc(NCc3cccc(Cl)c3)c2cc1OC` the “hERG current change (%, negative = inhibition) at 10uM” value was -63.9%.
For `O=c1[nH]c2cc3c(cc2cc1CN(Cc1cccnc1)C(=S)NCc1ccco1)OCCO3`, the “hERG current change (%, negative = inhibition) at 10uM” value was -5.62%.
`CCC(C)C(NC=C1C(=O)OC(C)(C)OC1=O)C(=O)O` (stereo not shown) was tested, and the “hERG current change (%, negative = inhibition) at 10uM” value was -4.97%.
